For the experiment, the system named is Plasmodium falciparum. The experiment in a line: GSK_TCMDC: Inhibition of Plasmodium falciparum 3D7 in whole red blood cells, using parasite LDH activity as an index of growth. Test compounds present at 2uM. Type of experiment: functional.
As for `CNC(=O)c1ccccc1Nc1nc(Nc2cccc(CS(C)(=O)=O)c2)ncc1C.O=CO`, the Inhibition is 97%. As for `COc1ccc2ccccc2c1CCCCN1CCN(CC(c2ccc(F)cc2)N2CCN(C3CCCC3)CC2)CC1.O=C(O)C(F)(F)F` (stereo not given), the Inhibition stood at 88%.

Molecule `O=C(Nc1ccc(Oc2ccccc2)cc1)N(Cc1ccc(-c2ccc(CN3CCNCC3)cc2)cc1)C1CCN(Cc2ccccc2)CC1.O=C(O)C(F)(F)F` returned an Inhibition of 100%. Molecule `O=C(Nc1cccc(CN2CCCN(Cc3ccc(O)cc3)CC2)c1)c1ccc(Cl)c(Cl)c1.O=C(O)C(F)(F)F` gave an Inhibition of 100%. Under `CN1CCC(NCc2cccc(-c3ccc(S(=O)(=O)NCc4ccccc4)c(F)c3)c2)CC1.O=C(O)C(F)(F)F` stands 99%.

On to `O=C(NCCN1CCC(NC(=O)c2ccc(-c3ccccn3)s2)CC1)c1cccc(C(F)(F)F)c1.O=C(O)C(F)(F)F`, for which the Inhibition is given as 97%. Under `O=C(Nc1ccc(N2CCCN(Cc3cccc(F)c3)CC2)cc1)c1cccs1.O=C(O)C(F)(F)F` stands 96%; under `COc1cc2nc(N(C)Cc3cccc(I)c3)nc(N)c2cc1OC`, 100%; under `COc1cc(NC(=O)c2cc3c(C)nn(-c4cccc(C(F)(F)F)c4)c3s2)cc(OC)c1OC`, 100%. As for `COc1ccc(C2=[N+]([O-])c3ccccc3C2=O)cc1`, the figure is 93%; as for `CCc1c(CCNCCCCCCNCCc2ccc(OC)cc2)ccc(OC)c1OC.Cl`, 98%; as for `Cc1ccc(C(C)C)c(Oc2cnc(NC(CO)c3ccccc3)nc2N)c1` (stereo not given), 95%. Under `COc1ccc2ncc(F)c([C@H](O)CN3CCC(NCc4ccc5c(c4)OCCO5)CC3)c2c1.Cl` stands 100%; under `Cc1nc2c(s1)c(=O)cc(CCc1cccc(F)c1F)n2CC(=O)N(Cc1ccc(-c2ccc(C(F)(F)F)cc2)cc1)C1CCN(C(C)C)CC1.O=C(O)C(O)C(O)C(=O)O`, 100%. Take `COc1ccc2nccc(N3CCC(O)(CCNCc4ccc5c(n4)NC(=O)CS5)CC3)c2n1.Cl`: the Inhibition is 99%. Under `CCN(CC)CCN(Cc1ccc(-c2ccc(C(F)(F)F)cc2)cc1)C(=O)Cn1c(CCc2cccc(F)c2F)nc(=O)c2ccc(C)cc21.O=C(O)C(O)C(O)C(=O)O` stands 99%; under `N#Cc1ccccc1S(=O)(=O)N1CCCC(CNC(=O)[C@H](CC2CCCCC2)NC(=O)c2cc3ccccc3s2)C1` (stereo not given in full), 97%. As for `COCCN(CCOC)c1ncc(-c2ccsc2)c(-c2nc(C)c(C)s2)n1`, the figure is 96%. Under `O=C(Nc1ccc(Cl)cc1)Nc1cccc(-c2ccc(-c3nc4ccccc4[nH]3)cc2)c1` stands 87%. In turn, `O=C(Nc1ccc(Cl)c(Cl)c1)Nc1cc(C(F)(F)F)ccc1Cl` gave an Inhibition of 100%. For `COc1ccc2ncc(F)c(CCN3CCC(NCc4cc(OC)c5c(c4)OCCO5)CC3)c2n1.Cl`, the Inhibition is 100%.

Molecule `COc1cc(NC(=O)c2sc(-c3ccc(Cl)cc3)cc2NC(=O)CN2CC[C@@H](O)C2)ccc1OCCN1CCCC1` had an Inhibition of 90%.

Molecule `Cc1cc(Cl)ccc1OC(C)C(=O)N1CCc2ccccc21` (stereo not given) returned an Inhibition of 94%. Regarding `Cl.O=C(Nc1ccc(Cl)c(Cl)c1)N1CCc2ccc(OCCCN3CCCCC3)cc2CC1`, the Inhibition is recorded as 92%. As for `CCc1cn2c3c(cc(C(=O)N[C@@H](Cc4cccc(F)c4)[C@H](O)CNC4CC4)cc13)N(C)S(=O)(=O)CC2.O=CO`, the figure is 98%; as for `COc1cc2ncnc(Nc3ccc4nc(Cc5ccccc5)[nH]c4c3)c2cc1OC.Cl`, 87%; as for `CC(C)c1nc(N2CCN(C(=S)NCc3ccccc3)CC2)c(C#N)c2c1COC(C)(C)C2`, 99%. Under `CC(=O)N[C@H](C(=O)Nc1ccc(-c2ccc(-c3nc4cc(C(F)(F)F)ccc4[nH]3)cc2)cc1)C(C)C` stands 88%. Under `CCOc1ccc2c(=NN=Cc3cccc(OC)c3OC)cc(C)[nH]c2c1` stands 100%. The molecule `CCCC(C)NC(=O)[C@H]1CNCCN1C(=O)CCCc1ccccc1.O=C(O)C(F)(F)F` (stereo not given in full) returned an Inhibition of 96%. As for `Cc1cccc2nc(-c3cccc(-c4ccc(NC(=O)Nc5ccc(F)c(F)c5F)cc4)c3)[nH]c12`, the figure is 100%; as for `CCc1c(C)nc(-n2nc(C)cc2NC(=O)CCc2ccccc2)[nH]c1=O`, 97%. As for `O=C(Cn1c(CCc2cccc(F)c2F)cc(=O)c2cccnc21)N(CCn1ccnc1)Cc1ccc(-c2ccc(C(F)(F)F)cc2)cc1`, the figure is 99%; as for `CC(C)[C@H](NC(=O)c1ccc(O)c(-c2ccc(Cl)c(Cl)c2)c1)C(=O)NCCN1CCOCC1`, 95%; as for `O=C(Nc1ccccc1F)N(CCCn1ccnc1)Cc1csc(-c2ccc(CNCc3ccccc3)cc2)n1.O=C(O)C(F)(F)F`, 93%. Under `Cc1nc(C)n(CC(=O)Nc2cccc(-c3cccc(-c4nc5cc(C(F)(F)F)ccc5[nH]4)c3)c2)n1` stands 100%; under `O=C(Nc1cccc(-c2csc(NC(=O)c3ccc4ccccc4c3)n2)c1)c1ccc2ccccc2c1`, 89%. The molecule `CCc1ccc(C2CCN(CCCCNC(=O)c3ccc(NC(=O)c4ccc(Cl)cc4)cc3)CC2)c(OCC(=O)OC)c1` came in with an Inhibition of 95%. Under `CC(C)c1ccc2oc(-c3ccc(NC(=O)c4ccc([N+](=O)[O-])o4)cc3)nc2c1` stands 100%; under `CC(=O)Nc1nnc(SCc2c(C)cc(C(C)(C)C)cc2C)s1`, 98%.

For the origin of these results see ChEMBL document CHEMBL1157539, “Thousands of chemical starting points for antimalarial lead identification” (Nature, 2010).
